# Screens deposited in PubChem BioAssay by Broad Institute.
# Not all results are given here.
# aSyn 5UTR act: Activators via SNCA 5'UTR binding, MLPCN. alpha-synuclein 5'UTR reporter, activators screen. activity score, % (tested at 7.5 µM), hits read low. hit rate 7.1% among 300,000; in the data active = activity score below about -60%
# Numbers without * were called inactive.
SMILES,aSyn 5UTR act
COc1ccc(C2=NOC(C(=O)NCC(C)C)C2)cc1 (stereo not drawn),-107*
CCOC(=O)c1sc(=NC(=O)CCSc2ccccc2)n(C)c1C,-146*
O=C(CCl)NCCN1C(=O)S/C(=C\c2cccnc2)C1=O,-99*
Cc1nn(-c2ccccc2)c(Cl)c1/C=N/Nc1nc2ccccc2n1C,-121*
CC(C)CCNC(=O)C(=O)Nc1ccc2c(c1)N(S(=O)(=O)c1cccs1)CCC2,-73*
CCn1cc(Br)c(C(=O)Nc2cccc(Cl)c2)n1,-93*
CCn1c(C)c(C)c2cc(C(=O)Nc3cccc(Cl)c3)ccc21,-117*
CCOc1ccc(-c2cc(CCCC(=O)NCCCOC)no2)cc1,87
CCOCC(=O)Nc1ccc2c(c1)OCCO2,-66*
CC(C)NC1=C(Cl)C(=O)c2ccccc2C1=O,-91*
c1ccc(CCNc2nc3ccccc3s2)cc1,-81*
O=C(Cn1cc(SCc2ccccc2Cl)c2ccccc21)N1CCOCC1,-163*
COc1ccc(OCc2cc(C(=O)NC(C)Cc3cnccn3)no2)c(Cl)c1 (stereo not drawn),-144*
Cc1nn(-c2ccc(N3CCCCC3)nn2)c(C)c1CCC(=O)Nc1cccc(F)c1,-120*
O=C(CSc1nnc(NC2CCCCC2)s1)Nc1ccc2c(c1)C(=O)c1ccccc1C2=O,-121*
C(=C\c1ccccc1)/C=N/N1CCN(Cc2ccccc2)CC1,-74*
CC(C)(C)c1ccc(SCCc2ccccn2)cc1,-127*
c1ccc(Nc2nc3ccccc3n3nnnc23)cc1,-75*
Cc1cn(-c2cc(C(=O)Nc3ccc(C)c(NC(=O)C(=O)c4c[nH]c5ccccc45)c3)cc(C(F)(F)F)c2)cn1,66
Cc1ccc(OCC(=O)Nc2ccc3c(c2)OCO3)c([N+](=O)[O-])n1,-111*
Clc1ccc(-c2csc(Nc3ccccc3)[n+]2Cc2ccco2)c(Cl)c1,-269*
O=C(Nc1ccon1)c1sc2cc(Cl)ccc2c1Cl,-84*
CCC(=O)NNc1nc2c(C)cc(C)cc2s1,-63*
COc1ccccc1-c1ccc(SCc2ccccc2)nn1,-140*
CC(=O)Nc1nc2c(C)cc(NC(=O)C3CCCCC3)cc2s1,-96*
SMILES,aSyn 5UTR act
O=C(Nc1ccc(N2CCCCC2)cc1)c1ccc([N+](=O)[O-])o1,-214*
COc1cc(CC(=O)OCC(=O)c2ccc3c(c2)OCCO3)cc(OC)c1OC,100
N/C(=N\OC(=O)c1cccc2ccccc12)c1cccnc1,-184*
COc1cnc(-c2ccccn2)nc1NC(C)C,98
O=C(Nc1ccc2c(c1)OCCO2)c1ccc(Cl)c(Cl)c1,-131*
c1ccc(CSc2nnnn2-c2ccc3c(c2)OCCO3)nc1,-71*
CCN(CC)S(=O)(=O)c1ccc(/C=C/C(=O)Nc2cccc(F)c2)cc1,-83*
C=CCn1c(NC(=O)c2ccc(C)cc2)nc2ccccc21,-111*
CCn1cc([N+](=O)[O-])c(C(=O)Nc2nc3ccc(OC)cc3s2)n1,-84*
COc1ccc2sc(NC(C)=O)nc2c1,-119*
O=C(Nc1ccccc1)Nc1ccc2ncoc2c1,-119*
O=C(CSc1nnc(-c2cccc(Cl)c2)o1)Nc1ccc2c(c1)OCCO2,-180*
COc1ccc2c(c1)sc1nc(-c3ccccc3)cn12,105
CC(Oc1c(Cl)cccc1Cl)C1=NCCN1 (stereo not drawn),-80*
COCCCNc1nc(N)c([N+](=O)[O-])c(NC2CCCCC2)n1,90
COc1ccccc1-c1cc(C(=O)NC(C)C)no1,-265*
Cc1ccc(-n2ncc3c(SCC(=O)NNC(=O)c4ccco4)ncnc32)cc1,-106*
COC(=O)c1c(-c2ccccc2)csc1NC(=O)c1c(-c2ccccc2)noc1C,65
O=C(NCc1cccnc1)c1ccc(-c2ccccc2[N+](=O)[O-])o1,-64*
O=C(NCCc1ccccc1)c1ccc2nccnc2c1,63
COCCNC(=S)N/N=C(\C)c1ccccc1O,-161*
O=C(CNC(=O)c1cn2ccccc2n1)Nc1ccc(F)c(F)c1,-209*
COCCCOc1ccnc(CS(=O)c2nc3ccccc3[nH]2)c1C (stereo not drawn),-111*
CCC(C)c1ccc(NC(=O)Nc2cccnc2)cc1 (stereo not drawn),-155*
O=C(Nc1nc(-c2ccccn2)cs1)C1CC1,-111*
SMILES,aSyn 5UTR act
COc1cc(NC2CCCCC2O)c2nc(-c3ccc(Cl)cc3)ccc2c1 (stereo not drawn),-94*
Cc1noc(C(=O)Nc2ccc(F)c(Cl)c2)c1Cl,-70*
Cc1cc(C)c2nc(SCC(=O)N3CC(=O)Nc4ccccc43)c(C#N)cc2c1,67
Cc1cccc(-n2ncc3c(NCc4cccnc4)ncnc32)c1,-142*
CCOC(=O)c1sc(Nc2cccc(Cl)c2)nc1C,-102*
Cc1cc(/C=C2/C(=N)N3C(c4ccccc4)=CSC3=NC2=O)c(C)n1-c1ccccc1,-81*
Cc1ccc(C(=O)Nc2ccc(Cl)cc2C(F)(F)F)c(Cl)c1,-101*
COc1ccc(/C=C2\N=C(SC)N(C)C2=O)cc1,-63*
O=C(CSc1nnc2ccc3ccccc3n12)N1CCOCC1,-94*
Clc1ccc(/C=C/c2nc3ccccc3[nH]2)c(Cl)c1,68
Nc1cc(-c2ccc(Cl)cc2)nn1-c1ccccc1,-138*
Oc1ccc(/C=N/Nc2ccc(C(F)(F)F)cn2)cc1,-280*
O=C(NCc1cccs1)C(=O)c1c[nH]c2ccccc12,-123*
CCOC(=O)c1sc(-c2ccc(C)cc2)c(C#N)c1C,-65*
O=C(NC12CC3CC(CC(C3)C1)C2)c1ccc(-c2ccc(Br)cc2)o1,-246*
O=C(CSc1ccc(-c2ccccc2)nn1)N1CCCCC1,-155*
O=C(NC1CCCC1)c1cc(-c2ccccc2O)on1,-77*
c1cc(-c2cccs2)nc(-c2cccs2)c1,-104*
Cc1nc(-c2ccc(Cl)cc2)sc1C1(C)CC(c2cccc(F)c2)=NO1 (stereo not drawn),-67*
CCC(=O)c1ccc(-c2ccccc2)cc1,-89*
COC(=O)c1c(NC(=O)CCl)sc(C(=O)N2CCOCC2)c1C,-83*
Cc1ccc(-c2nnc(Cc3ccc(Cl)cc3)o2)cc1,-85*
CN1CCN(C2=C(Cl)C(=O)N(Cc3ccccc3)C2=O)CC1,-120*
COc1cccc(C(=O)c2cc3cc(Cl)ccc3[nH]2)c1,-147*
CCCNC(=O)c1ccc2c(=O)c(O)c(-c3ccc(F)cc3)[nH]c2c1,81
SMILES,aSyn 5UTR act
Clc1ccc(-c2nnc(-c3ccco3)o2)cc1,-203*
Cc1cccc2nc(CSc3nc4ccccc4o3)cn12,-89*
O=C(Nc1nccs1)c1ccc2c(=O)n3c(nc2c1)CCCCC3,-129*
CC(C)c1ccc(/C=C2\SC(=S)N(CCC(=O)NCCCn3ccnc3)C2=O)cc1,98
Cc1cccc(N/C=C/c2onc(C)c2[N+](=O)[O-])c1,-156*
Cc1cc(C(=O)CSc2cccc[n+]2[O-])c(C)n1-c1ccc(OC(F)F)cc1,-103*
O=S(=O)(/N=C(/Nc1ccccc1)c1ccccc1O)c1ccccc1,-79*
COc1ccc(-c2nnc(N(C)C(=O)c3ccno3)s2)cc1,-138*
Cc1ccc(-c2[nH]n3c(=O)c4c(nc3c2C)CCCC4)cc1,-75*
COc1cc(/C=C2\OC(=O)c3c(OC)cccc32)ccc1O,-172*
Clc1ccc(-c2noc(CN3CCOCC3)n2)cc1,-86*
O=C(NCCC1CCCCN1S(=O)(=O)c1cccs1)C(=O)Nc1ccc(F)cc1 (stereo not drawn),-87*
COc1ccc(C2=NN(S(C)(=O)=O)C(c3cccs3)C2)cc1 (stereo not drawn),-95*
Cc1ccc2nc(C3CCCCC3)[nH]c2c1,-93*
Cc1ccccc1NC(=O)c1ccccc1O,-118*
COc1ccccc1C(=O)Nc1nnc(SCC(=O)NCC2CCCO2)s1 (stereo not drawn),-102*
